The subject of the test is VDR:RXRa (NR concentration 270 nM, RXRa partner concentration 90 nM). As to the kind of experiment: PBM binding z-score (relative to random genomic background probes); higher = stronger binding; sequences stand for … in GC…GCGATTGACAGCGTAGAATGAAGG
On the procedure: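 Protein-binding microarray (Agilent 4x180K custom design, double-stranded 60-nt probes: 5' GC cap, 34-nt variable region, 24-nt constant primer region; full probe sequence given). Purified or IVT nuclear receptor:RXRα heterodimers (3:1 NR:RXRα, mostly 270:90 nM) or homodimers were incubated for 1 h in PBS with 2% milk and no ligand, then detected with Alexa488 antibodies. Fluorescence from o1-orientation probes (~5 replicates averaged) was converted to z-scores against 500 random hg19 background probes. Variable regions are seed direct-repeat (DR0–DR5) sites, all their single-nucleotide variants and half-site ablations.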
In turn, TAGCCTAGGTCTGATCGGGCCAGTATACGCTATA registered a PBM binding z-score of -0.771.
As to TCGAGTAGCTTAGGGGCATTCAGAATGGCGTCGA, the PBM binding z-score was -0.202.
ATATGTAGGTTACATCCGGCTCATTCAGGCTATG returned a PBM binding z-score of 0.412.
In turn, TCTTGTAGGTCAACAGGAGGTTAAGAAAGATCGA came in with a PBM binding z-score of 3.79.
ACTTTTAGTTGACTTAGGGCAACCGATACGACGC gave a PBM binding z-score of 0.839.
Consider ATCTCTAGGTAAGACTCAGTTCAGTGAAGAACGC, for which the PBM binding z-score amounted to 0.833.
ATCGAAAGTTCGACGAGGTGAGTATACACCGTTT came in with a PBM binding z-score of 2.81.
Consider GATACAGGGACAAGGCCAGAGTACGCGTATTGAT, for which the PBM binding z-score is -0.523.
The result for CCGAGTAGGTTATGGGGCATTCAGGCAACGGTGA reads -0.0737; that for TAGCCTAGATCATGGGCCAGTATACCACGCGAAC, -0.59.
For GCTTGTAGATCAAGGTTAAGAACGACTAAGCTAA the value was 0.288; for GCGACTGGGGCATCAGCAGGTAACCATAACTTAA, -0.245.
The result for TCTAGCAGGCCAGAGGGTCACTCATGAGGTACGG reads 1.4.
Take CGTCCAAGGTCAAGGTCAGTAAAAGAGACTCGAA: the PBM binding z-score came out at 4.65.
In the case of CCTCGGAGGGCAGAAGGTCAGAGCTGTCCGCTTT, the PBM binding z-score was found to be 1.17.
The result for CAAACTAGGTCACAGAGGTCAAAGTGCGTGCGTA reads 8.02; that for TGAATGAGGTTATCAGATCAGGGAACGTTGCAAA, 1.04.
The result for TCTTGTAGATCAGCAGGCTAAGAAAGCTGGCCAA reads -0.106; that for CCTACTGGGCCACGAAAGGTCATTGTTTCAGTGA, 4.25; that for CCGAATGGGGCAAGGTTACCATAACGCACAGCCA, 0.34.
In turn, TCTCGGAGGACACGAAAGTCAGAGCTTTCCAGAG gave a PBM binding z-score of -0.402.
In turn, CCTCGGAGGACAACAGGAGGTCGGAGCTGCCAGA showed a PBM binding z-score of -0.0445.
For GCTAGCAGGCCCTTTGGGTCACTCAATGACGGGC the value was -0.206; for GCTTGCGGGTCAAAGGTTATAGCATGAATAGAAT, 5.03; for CGACCTAGGTCATTGACAGGACAGTGAATAGTAA, 2.97.
Sequence CCTCGTTGGTCAAGGTCACACACGCTATAGGTAC registered a PBM binding z-score of 3.93.
Consider ATCTGTAGGTTAGCTGGGGTCATTCAGACTAGGC, for which the PBM binding z-score was 6.14.
The result for ATATGTAGGTTAGCTGGGGTCGTTCAGACTAGGC reads 4.67.
For the sequence CAAACTAGGTCAAGAGGTGAAAGTCCGCTTCCCG, the PBM binding z-score is 2.93.
The sequence CCTATTAGTTGACCATAATGGCAACCGAAGCTCG gave a PBM binding z-score of 0.509.
Consider ACTAGCAGGCCAGGGGTCACTCAAGATTAGTCCG, for which the PBM binding z-score was determined as 4.42.
In turn, TCTTGCAGATCAACAGGAGGTTAAGAAAGATCGA displayed a PBM binding z-score of 0.489.
As to GCGACTGGGGCATCAGCAGGTTACAATAACTTAA, the PBM binding z-score is -0.29.
In turn, TTACCAAGGTGAGCTGAGGTCGTTGTTCCAACTC registered a PBM binding z-score of 4.15.
For CCTCGGAGGACAGGAGGTCAGAGCTGTCCGCTTT the value was 1.47; for TGTTGTAGATCAAAGGTTAAGAAAGCCGAAGCCT, 1.44; for ATCTCTAGGTCAAGTTCAGTGAAAGATCGATAGA, 3.65.
CCTACTGGGCCATCAGGTCTTTGATATCAACGTT: the PBM binding z-score was -0.244.
Take ACTAGCAGGCCATGTTTGGGTCACTCAAACAAAG: the PBM binding z-score is 0.631.
For TCTTGTAGATCAACAGGAGTTTAAGAAAGATCGA the value was 0.517.
